SW480 rereplic – DNA re-replication induction in SW480 cells | SW480 DNA re-replication, Hoechst DNA content imaging, 48 h | Potency, µM (top dose mostly 46.1 µM), inactives show top-dose re-replication activation, actives largely listed as activators | 340,000 tested, 1.8% active | AID 624297; further: % of control where 0% means no effect; nearly all actives have a fitted effect of over 55% in size
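DNA re-replication was detected as more nuclei of elevated Hoechst intensity after 48 hr exposure to compound (23 nL pinned per well of 250 cells).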
KB-3-1 cytotox – KB-3-1 parental cell cytotoxicity; KB-3-1 viability, CellTiter-Glo ATP luminescence, 72 h; Potency, µM (top dose mostly 46.1 µM), usual class: cytotoxic; 400,000 tested, 1.4% active; AID 1347075; further: on the % scale 0 is the no-effect control and ±100 the full control effect; nearly all actives have a fitted effect of over 60% in size
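Multi-concentration cytotoxicity screen in KB-3-1 cells grown in DMEM lacking phenol red with 10% FBS. After 72 h at 37 °C with compound, ATP-dependent luminescence was recorded.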
KB-V1 MDR tox – kills drug-selected multidrug resistant KB-V1 cells; Potency, µM (doses to about 46.1 µM), hits mostly cytotoxic; 400,000 tested, 3.4% active; AID 1347076; KB-V1 MDR cells viability, CellTiter-Glo, 72 h; further: on the % scale 0 is the no-effect control and ±100 the full control effect; nearly all actives have a fitted effect of over 60% in size
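Cells of the MDR subline KB-V1 are plated, dosed with compound at multiple concentrations, and incubated 72 h at 37 degrees C; CellTiter-Glo is then added and luminescence read after 10 min.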
HT1080-NT tox – kills 2HG-producing HT-1080-NT fibrosarcoma cells; HT-1080-NT fibrosarcoma viability, CellTiter-Glo ATP luminescence, 48 h; Potency, µM (series often up to 46.1 µM), for inactives: top-dose activity, negative = less viability, hits mostly cytotoxic; 360,000 tested, 1.6% active; AID 686970;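 further: NT is the 2HG producing partner of a matched IDH1 knockdown line; 0% = DMSO-treated cells and -100% = media-only wells without cells; nearly all actives have a fitted effect of over 55% in size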
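Viability by CellTiter-Glo luminescence after 48 h compound exposure at 37C of HT-1080-NT cells (750/well, RPMI, 5% FBS). % activity scaled between DMSO wells and medium-only wells, then curve-fitted and categorized by curve class.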
MCF10A rerep – DNA re-replication induction in MCF 10a cells; MCF 10A DNA re-replication, Hoechst nuclear intensity, 48 h; Potency, µM (top dose mostly 46.1 µM), for inactives: at the highest dose activity, positive = re-replication, hits mostly activators; 350,000 tested, 2.9% active; further: % of control where 0% means no effect; nearly all actives have a fitted effect of over 50% in size
HT1080 IDH1KD tx – HT-1080 IDH1 knockdown cell toxicity (counter line); HT-1080 IDH1 knockdown viability, ATP luminescence, 48 h; Potency, µM (series often up to 46.1 µM), for the others: at the top dose activity, negative = toxicity, actives largely listed as cytotoxic; 360,000 tested, 2% active;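 further: 0% = DMSO wells and -100% = cell-free medium wells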
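Luminescent ATP read-out (CellTiter-Glo, 10 min at room temperature) after 48 h compound exposure at 37 °C gave viability of IDH1-knockdown HT-1080 cells. Activity was normalised to DMSO and cell-free wells, then fitted as concentration-response curves.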
An asterisk follows results filed as active; i = inactive; ? = inconclusive; nt = no result given; [ ] = dose if it differs, or a comment. Shown are actives, neighbours in structure and some others; about 7.9% of the full set was active somewhere. The call rests on the fitted dose curve; in most records, active means well fitted curve in the direction sought with a large enough effect; inconclusive means small, poorly fitted or top-dose-only effect, or another doubt; inactive means no such curve, though single readings can be large; an effect the other way counts as inactive or inconclusive. Potency means the concentration at half of the fitted maximal effect.

SMILES	SW480 rereplic	KB-3-1 cytotox	KB-V1 MDR tox	HT1080-NT tox	MCF10A rerep	HT1080 IDH1KD tx
COC(=O)[C@@H]1[C@@H]2C[C@H]3c4[nH]c5cc(OC)ccc5c4CCN3C[C@@H]2C[C@H](OC(=O)/C=C\c2cc(OC)c(OC)c(OC)c2)[C@H]1OC	10%[20.6 µM]	nt	nt	nt	11%[20.6 µM]	nt
Cc1ccccc1NC(=O)CCl	14%	21µM*	i	-11%	2%	-1%
CCC1(O)C(=O)OCc2c1cc1n(c2=O)Cc2cc3c(N)cccc3nc2-1 (centres undefined)	?	0.21µM*	1.5µM*	1.6µM*	-10%	0.65µM*
O=C1CC(CSc2ccc(Cl)cc2)=NN1	-7%	i	i	-1%	?	0%
S=P(NCCNP(=S)(N1CC1)N1CC1)(N1CC1)N1CC1	?	i	i	-6%	?	-3%
O=Cc1cn(Cc2ccc([N+](=O)[O-])cc2)c2ccccc12	?	6.5µM*	?	-22%	18µM*	-23%
COC(=O)C1=C(c2cccc(C#N)c2)C[C@@H]2CC[C@H]1N2C(=O)NCCc1ccccc1	-3%	i	i	-22%	-11%	-3%
CC(C)COC(=O)OCN1C(=O)CN(CCN2CC(=O)N(COC(=O)OCC(C)C)C(=O)C2)CC1=O	?	i	i	23%	?	9%
CCCNC(=O)c1cc2c(c(-c3cccc(-c4cc5ccccc5o4)c3)n1)[C@H](CCO)N(C(=O)NC(C)C)C2	nt	i	?	?	nt	?
CC(=O)O/C(=C1\CC2C3CC=C4CC(OC(C)=O)CCC4(C)C3CCC2(C)C1=O)C(F)(F)F (centres undefined)	-2%	?	10µM*	1%	?	-6%
Cc1ccccc1NC(=O)Cc1nc(COC(=O)Cc2ccccc2)cs1	-15%	i	?	-10%[9.24 µM]	7%	-8%
CC(=O)O[C@H]1CC[C@@]2(C)C(=CC[C@@H]3[C@@H]2CC[C@]2(C)C(=O)CC[C@@H]32)C1	-22%	i	?	?	-3%	6%
[O]=[Cd]	-8%	nt	nt	nt	-1%	nt
S=P(NCCSCc1ccccc1)(N1CC1)N1CC1	9.2µM*	i	i	-10%	15µM*	-18%
Cc1[nH]n(-c2ccccc2)c(=O)c1C(c1ccc([N+](=O)[O-])cc1)c1c(C)[nH]n(-c2ccccc2)c1=O	-11%	?	i	0%	23µM*	5%
CC(=O)c1cccc(-c2ccnc3c2CC(C(=O)NCCc2ccccc2)O3)c1 (centres undefined)	nt	2.3µM*	3.3µM*	?	nt	?
COc1ccc(NC(=O)Cn2c3ccccc3c3nc4n(c(=O)c32)CCS4)cc1	-1%	i	i	?	21µM*	?
CCCC(C)C1(CC)C(=O)NC(=O)NC1=O (centres undefined)	-4%	nt	nt	nt	3%	nt
CC(=O)Nc1cccc(-c2ccnc3c2CC(C(=O)NCc2ccco2)O3)c1 (centres undefined)	nt	5.8µM*	i	?	nt	2.3µM*
COc1ccc(NC(=O)CN(C)C(=O)CSC(c2ccccc2)c2ccccc2)cc1	12%	?	i	-9%	-1%	-23%
C=CC[C@@H](CC/C=C/C=C/CC/C=C\[C@@H]1CSC([C@@H]2C[C@@H]2C)=N1)OC	1.2µM*	i	i	2.3µM*	0.73µM*	2.1µM*
CN(C(=O)CNC(=O)OCc1ccccc1)c1ccc(Br)cc1C(=O)c1ccccc1Cl	12µM*	2.3µM*	3.7µM*	?	8.2µM*	?
CCCCC(CC)COP(=O)(OCC(CC)CCCC)OCC(CC)CCCC (centres undefined)	?	?	?	?	10%	-4%
O=C(CNC(=O)OCc1ccccc1)Nc1ccc(Br)cc1C(=O)c1ccccc1Cl	7%	?	8.2µM*	-29%	27%	?
O=C(CNC(=O)c1ccc(Br)cc1)Nc1ccc(Br)cc1C(=O)c1ccccc1	-3%	i	i	0%	1%	0%

Screening data from PubChem.
